Screens: PubChem BioAssay, Sanford-Burnham Center for Chemical Genomics
CRFR2-BP antag = blocks CRF-induced signaling of the CRF-BP/CRF-R2 complex | HEK293 CRF-R2/CRF-BP, CRF-induced calcium fluorescence | inhibition, % at 11.8 µM | actives 0.59% (n = 350,000);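 active = inhibition of the ligand-induced calcium signal above about 50% at the single tested concentration, limit read from the data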
MLLE-PAM2 inh = inhibitors of microRNA-mediated deadenylation, human PABP1 MLLE binding. inhibition, % at 20 µM. GST-MLLE / FITC-PAM2 fluorescence polarization. actives 0.36% (n = 360,000). P11940; in the data active = inhibition above about 35%, passing the limit was not always enough;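 note: plate controls were DMSO wells with GST-MLLE for no effect and wells lacking GST-MLLE protein for full effect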
Target sequence (P11940 whole entry, looked up): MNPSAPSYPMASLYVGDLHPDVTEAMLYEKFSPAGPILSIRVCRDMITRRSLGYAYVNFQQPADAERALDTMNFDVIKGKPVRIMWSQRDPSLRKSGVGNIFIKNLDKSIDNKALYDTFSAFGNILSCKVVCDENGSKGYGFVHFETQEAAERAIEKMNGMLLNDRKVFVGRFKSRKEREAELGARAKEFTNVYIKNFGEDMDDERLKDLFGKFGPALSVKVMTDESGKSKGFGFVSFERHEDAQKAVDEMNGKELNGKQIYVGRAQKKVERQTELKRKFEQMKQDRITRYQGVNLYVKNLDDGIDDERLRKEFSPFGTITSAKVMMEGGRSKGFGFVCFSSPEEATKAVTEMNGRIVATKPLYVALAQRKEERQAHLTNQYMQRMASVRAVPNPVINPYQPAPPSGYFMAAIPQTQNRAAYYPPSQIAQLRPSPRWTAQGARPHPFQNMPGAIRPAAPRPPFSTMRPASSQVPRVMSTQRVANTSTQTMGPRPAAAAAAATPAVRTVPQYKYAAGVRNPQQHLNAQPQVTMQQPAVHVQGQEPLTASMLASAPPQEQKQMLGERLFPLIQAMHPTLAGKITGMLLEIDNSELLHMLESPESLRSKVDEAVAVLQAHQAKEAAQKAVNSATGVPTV
eIF4H inh = inhibitors of RNA binding by human eIF4H. eIF4H fluorescence polarization binding assay. actives 0.94% (n = 290,000). Q15056. AID 2012. inhibition, % at 35 µM;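 note: calls also rest on retests at 20 µM and on dose response follow-up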
PHOSPHO1 inh = PHOSPHO1 (human) inhibition. Q8TCT1. recombinant PHOSPHO1, absorbance phosphatase assay. inhibition, % at 13.3 µM. actives 1.1% (n = 290,000). AID 1565; in the data active = inhibition above about 60%
PABP polyA inh = PABP-poly(A) binding inhibition; P11940; actives 1% (n = 290,000); PABP-poly(A) RNA binding, fluorescence polarization; inhibition, % at 35 µM;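 note: calls also rest on retests at 20 µM and on dose response follow-up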
* hit, by the source's call; ? = inconclusive; nt = no result shown. The list is not random: actives were taken first. Their share in the collection is about 2.6%. Unless noted, the rule behind the calls is not given here.

SMILES	CRFR2-BP antag	MLLE-PAM2 inh	eIF4H inh	PHOSPHO1 inh	PABP polyA inh
COC(=O)c1ccc2nc3c(cc2c1)[C@@H]1CCN2C(=O)CCC[C@H](C3)[C@H]12	87*	-14	nt	nt	nt
NS(=O)(=O)c1ccc(NC(=O)COC(=O)CSc2n[nH]c(-c3ccccc3)n2)cc1	3	-49	6	71*	5
CC(C)C[C@H]1CNC(=S)N1C[C@H]1CCCN1C[C@H](Cc1ccccc1)N1C[C@H](Cc2ccc(O)cc2)N(CCc2ccccc2)C1=S	nt	-17	nt	nt	nt
COc1ccc(NS(=O)(=O)c2ccc(Cl)s2)cn1	1	58*	?	16	?
CS(=O)(=O)c1ccc(C(=O)CN2C(=O)NC3(CCCc4ccccc43)C2=O)cc1 (stereo not drawn)	53*	0	nt	nt	nt
O=C(C1CCN(Cc2ccccc2)CC1)N1CCN(C/C=C/c2ccccc2)CC1	-2	6	-6	-4	5
CC1=NN(c2nc(-c3ccc(C)cc3)cs2)C(=O)C1N=Nc1ccc(C(N)=O)cc1 (stereo not drawn)	16	-25	-7	24	-9
CCOC(=O)N1CCN(S(=O)(=O)c2ccc(C)c(C)c2C)CC1	94*	0	-2	-23	8
COc1cc(CN2CCC(CO)(CCOc3ccccc3)CC2)cc(OC)c1OC	12	20	4	25	-6
c1ccc(-c2cc3nccc(-c4ccccn4)n3n2)cc1	60*	3	-3	-4	-1
CCN(CC)c1ccc2cc(C(=O)Nc3cccnc3N3CCOCC3)c(=O)oc2c1	nt	nt	63*	-8	73*
CCc1ccccc1N1CSC2=C(C#N)C(c3cc(OC)c(OC)cc3OC)CC(=O)N2C1 (stereo not drawn)	-13	-26	19	6	52
NS(=O)(=O)c1cc(C(=O)NC2CCSc3ccccc32)ccc1Cl (stereo not drawn)	11	11	106*	16	90*
CCOC(=O)c1cc(S(=O)(=O)N2CCOCC2)cn1C	6	-2	nt	30	nt
COc1ccc(NC(=O)c2c(F)cccc2F)cc1S(=O)(=O)Nc1ccc(Br)cc1	63*	-6	-5	-37	10
CCOC(=O)C1(C)CCN1C(=O)c1cccc(Cl)c1 (stereo not drawn)	nt	2	nt	nt	nt
CCN(c1ccccc1)S(=O)(=O)c1ccc(Oc2ccc(C(C)=O)cc2OC)nc1	12	-4	nt	nt	nt
CCN(C(=O)COC(=O)C(c1ccccc1)c1ccccc1)c1c(N)n(Cc2ccccc2)c(=O)[nH]c1=O	-3	-16	nt	nt	nt
CCOC(=O)C1CCN(CC(=O)c2c(C)[nH]c3ccccc23)CC1	3	-25	0	-3	-2
c1ccc(Cn2ncc3c(N4CCN(c5ccccc5)CC4)ncnc32)cc1	nt	4	nt	nt	nt
O=C(c1ccc(F)cc1)[C@@H]1[C@@H](C(=O)c2ccccc2)[C@@]2(C(=O)Nc3ccccc32)[C@H]2c3ccccc3C=CN12	nt	nt	51*	-11	6
CCOc1ccc(C(=S)NC2CCCCC2)cc1OC	-5	22	11	81*	0
COCCn1c(C)cc(C(=O)CN2C(=O)C(=O)N(CCC3=CCCCC3)C2=O)c1C	0	10	nt	nt	nt
COc1cccc(/C=C2\SC(=S)N(NS(=O)(=O)c3ccccc3)C2=O)c1OC	63*	5	-8	22	2
COc1ccc(NC(=O)CN2C(=O)NC(CC(C)C)C2=O)cc1S(=O)(=O)N1CCOCC1 (stereo not drawn)	-1	-4	nt	nt	nt
SMILES	CRFR2-BP antag	MLLE-PAM2 inh	eIF4H inh	PHOSPHO1 inh	PABP polyA inh
CN(Cc1ccccc1)C(=O)CN1CCN(S(=O)(=O)c2ccccc2F)CC1	-12	-10	nt	nt	nt
O=C1NC(=S)S/C1=C\c1cccc([N+](=O)[O-])c1	55*	-6	nt	nt	nt
c1ccc(-c2onc(-c3ccco3)c2-c2ccc3[nH]ccc3c2)cc1	14	7	1	-30	-10
O=C(NCc1cccc(C(F)(F)F)c1)c1csc([C@H]2C[C@H](O)[C@@H](CO)O2)n1	nt	1	nt	nt	nt
Cc1cc(C)n2cc(CSc3nnc(N)s3)nc2n1	-10	40*	-4	71*	2
COc1cc(OC)c(C2CC(=O)N3CN(C)CSC3=C2C#N)cc1OC (stereo not drawn)	-11	-3	14	48	6
Cc1ccc(-n2[nH]c(C)c(/C=N/n3c(C)nc4ccccc4c3=O)c2=O)cc1	28	5	3	43	14
Cc1nc(COC(=O)c2ccc(S(=O)(=O)N3CCCC3)cc2)cs1	2	5	8	81*	-3
CN1OC[C@@H]2CN(S(=O)(=O)c3cccc(C(F)(F)F)c3)[C@H](c3ccc(-c4cccnc4)cc3)C[C@@H]21	-15	-1	nt	nt	nt
O=C(Nc1ccc2c(c1)OCO2)c1cc(C2CCCCN2S(=O)(=O)c2cccs2)on1 (stereo not drawn)	nt	-2	nt	nt	nt
CC(C)(C)OC(=O)NNC(=S)NCc1ccc(Cl)cc1	-18	-66	3	73*	2
O=C(Cn1cnc2ccccc2c1=O)N1CCc2ccccc2C1	7	9	-1	63*	-2
O=C(N/N=C/c1ccoc1)c1cc(O)cc(O)c1	-14	-7	96*	23	74*
CC1CC(C)(C)NC(=S)S1 (stereo not drawn)	6	41*	-4	47	-5
CC1(c2ccccc2)CC(C)(C)N2C(=O)C3(C(C#N)=C(N)Oc4cc(O)ccc43)c3cccc1c32 (stereo not drawn)	116*	-15	1	3	-5
CCCc1cc(=O)oc2cc(OCC(=O)NCCN3CCOCC3)c(Cl)cc12	0	7	nt	nt	nt
Cc1ccc(S(=O)(=O)N(C)C[C@H]2OCCCC[C@@H](C)Oc3ccc(NC(=O)Cc4ccccc4)cc3C(=O)N([C@H](C)CO)C[C@@H]2C)cc1	-9	8	nt	nt	nt
COCc1cc(C)nc2sc(C(=O)Nc3nccs3)c(N)c12	1	19	-12	83*	14
COc1cccc(CN2CCC2(C)C(=O)Nc2cnc3ccccc3c2)c1F (stereo not drawn)	nt	2	nt	nt	nt
Cn1nnc2c(C(N)=O)ncn2c1=O	nt	39*	3	4	0
N#CC(C#N)=C(Nc1ccc(F)cc1)SCc1cccc(F)c1	94*	17	-7	11	-5
Cc1cc(C)n2nc(CC(=O)NNC(=O)c3ccccc3Cl)nc2n1	103*	3	-2	18	0
Cc1ccc(-c2nnc(SCC(=O)N3CCN(c4ccccc4)CC3)o2)cc1	88*	-10	0	2	-10
Cc1cc(NC(=O)CSc2nncn2-c2ccccc2)no1	-3	-5	-3	-5	-16
N#C/C(=C\c1ccc(-c2ccccc2[N+](=O)[O-])o1)C(=O)N1CCOCC1	-7	7	61*	-12	0
c1ccc2[nH]c(CSc3nc4ccccc4o3)nc2c1	3	35*	-15	-70	-1
CNc1cnc(-c2ccc(F)c(F)c2F)cn1	nt	-8	nt	nt	nt
